Results filed as inconclusive are left out. Calls of active or inactive are those of the source. Unless noted, the call rests on the fitted dose curve; in most records, active means well fitted curve in either direction with a large enough effect (not every such curve was filed as active); inconclusive means small, poorly fitted or top-dose-only effect, or another doubt; inactive means flat fitted curve, though single readings scatter.
Assays:
[1] = molecular target: Lysosomal acid glucosylceramidase (Homo sapiens) (UniProt P04062); assay: Glucocerebrosidase-p2 (AID 348; in the data active means potency below about 10 µM; further: potency means the concentration at half of the fitted maximal effect); details: purified GBA, blue fluorogenic substrate, 40 min
Lysosomal acid glucosylceramidase (Homo sapiens), sequence (P04062 whole entry, looked up): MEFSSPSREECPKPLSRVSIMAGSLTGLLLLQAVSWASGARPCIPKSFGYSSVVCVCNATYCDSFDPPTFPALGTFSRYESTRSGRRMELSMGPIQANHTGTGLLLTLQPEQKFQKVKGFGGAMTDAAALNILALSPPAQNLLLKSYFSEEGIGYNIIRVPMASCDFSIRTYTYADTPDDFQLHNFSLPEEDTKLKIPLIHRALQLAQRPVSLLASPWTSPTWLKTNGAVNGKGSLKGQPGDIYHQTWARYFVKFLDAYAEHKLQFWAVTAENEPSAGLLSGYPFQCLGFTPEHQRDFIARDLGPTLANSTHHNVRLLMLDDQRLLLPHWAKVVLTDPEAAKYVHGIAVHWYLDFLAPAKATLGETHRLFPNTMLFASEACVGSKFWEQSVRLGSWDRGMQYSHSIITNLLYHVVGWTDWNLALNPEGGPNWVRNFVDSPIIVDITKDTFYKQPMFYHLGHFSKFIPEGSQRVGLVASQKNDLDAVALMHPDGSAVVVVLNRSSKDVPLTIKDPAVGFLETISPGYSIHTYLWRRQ
Outline: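 Compounds titrated from 0.6 nM upwards against 0.2 nM enzyme in pH 5.9 citric acid/KH2PO4, taurocholate, tween-20; blue fluorogenic substrate 80 uM, 40 min room temperature, stopped and read Ex 365/Em 440 for AC50.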

[2] = AP1 Signaling Pathway (AID 357); details: ME-180 AP-1-bla reporter, EGF-induced, beta-lactamase ratio, 5 h; at 7.69 µM (top of the series) unless noted; further: on the % scale 0 is the no-effect control and ±100 the full control effect
Outline: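 ME-180 cells with beta-lactamase reporter under AP-1 response element, stimulated with EC50 EGF; compounds tested in titration series, 5 h at 37 °C. CCF4 substrate added 2.5 h at room temperature; 460/530 nm emission ratio gave %activity and AC50.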

[3] = molecular target: Cytochrome P450 1A2 (Homo sapiens) (UniProt P05177); assay: p450-cyp1a2 (AID 410; calls by dose curve; further: potency means the concentration at half of the fitted maximal effect;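 on activity change, negative = inhibition: -100% = full effect of reference inhibitor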); details: recombinant CYP1A2, luciferin-ME demethylation, luminescence; series mostly up to 11.4 µM
Cytochrome P450 1A2 (Homo sapiens), sequence (P05177 whole entry, looked up): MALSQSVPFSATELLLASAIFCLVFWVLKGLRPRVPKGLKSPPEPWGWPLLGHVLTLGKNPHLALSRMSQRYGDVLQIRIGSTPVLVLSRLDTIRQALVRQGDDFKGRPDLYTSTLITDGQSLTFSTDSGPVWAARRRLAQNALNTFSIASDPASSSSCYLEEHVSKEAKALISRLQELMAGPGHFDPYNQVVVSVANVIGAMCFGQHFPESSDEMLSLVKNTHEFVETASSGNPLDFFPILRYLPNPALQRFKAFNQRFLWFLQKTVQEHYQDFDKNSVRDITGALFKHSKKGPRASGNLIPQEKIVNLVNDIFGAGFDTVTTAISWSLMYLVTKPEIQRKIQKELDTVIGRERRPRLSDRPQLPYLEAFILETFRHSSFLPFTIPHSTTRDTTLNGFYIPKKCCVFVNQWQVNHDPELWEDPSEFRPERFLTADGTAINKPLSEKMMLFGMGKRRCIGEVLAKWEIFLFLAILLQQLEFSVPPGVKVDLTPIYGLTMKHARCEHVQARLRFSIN
Outline: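 20nM CYP1A2 with 100uM Luciferin-ME (at Km) in 100mM KPO4; compound preincubated 10 min, NADPH regeneration added, 60 min at room temperature. Luciferin quantified by luminescence after detection reagent; normalized to 57 uM furafylline.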

[4] = Stat Signaling Pathway (AID 446); details: ME-180 (cervical carcinoma) SIE beta-lactamase reporter, IL-6 stimulated, 5 h; at 7.69 µM (top of the series) unless noted;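 further: ME-180 cervical cancer cells given 40 pM IL-6 alongside compound; SIE-controlled beta-lactamase reporter measured as 460/530 nm FRET emission ratio; on the % scale 0 is the no-effect control and ±100 the full control effect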
Outline: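 IL-6/STAT signaling read in ME-180 cells via an SIE beta-lactamase reporter. Stimulus was 40 pM IL-6 (its AC50) for 5 hrs, so both activation and inhibition register.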

[5] = molecular target: Glucocorticoid receptor (Homo sapiens) (UniProt P04150); assay: GR-GFP Redistribution (AID 450;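 active means compounds whose dose series gives a full or clear partial fitted curve of increased nuclear translocation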; further: potency means the concentration at half of the fitted maximal effect); details: U2OS GR-GFP nuclear translocation, laser cytometry, 2 h
Glucocorticoid receptor (Homo sapiens), sequence (P04150 whole entry, looked up, the tested form may be a part): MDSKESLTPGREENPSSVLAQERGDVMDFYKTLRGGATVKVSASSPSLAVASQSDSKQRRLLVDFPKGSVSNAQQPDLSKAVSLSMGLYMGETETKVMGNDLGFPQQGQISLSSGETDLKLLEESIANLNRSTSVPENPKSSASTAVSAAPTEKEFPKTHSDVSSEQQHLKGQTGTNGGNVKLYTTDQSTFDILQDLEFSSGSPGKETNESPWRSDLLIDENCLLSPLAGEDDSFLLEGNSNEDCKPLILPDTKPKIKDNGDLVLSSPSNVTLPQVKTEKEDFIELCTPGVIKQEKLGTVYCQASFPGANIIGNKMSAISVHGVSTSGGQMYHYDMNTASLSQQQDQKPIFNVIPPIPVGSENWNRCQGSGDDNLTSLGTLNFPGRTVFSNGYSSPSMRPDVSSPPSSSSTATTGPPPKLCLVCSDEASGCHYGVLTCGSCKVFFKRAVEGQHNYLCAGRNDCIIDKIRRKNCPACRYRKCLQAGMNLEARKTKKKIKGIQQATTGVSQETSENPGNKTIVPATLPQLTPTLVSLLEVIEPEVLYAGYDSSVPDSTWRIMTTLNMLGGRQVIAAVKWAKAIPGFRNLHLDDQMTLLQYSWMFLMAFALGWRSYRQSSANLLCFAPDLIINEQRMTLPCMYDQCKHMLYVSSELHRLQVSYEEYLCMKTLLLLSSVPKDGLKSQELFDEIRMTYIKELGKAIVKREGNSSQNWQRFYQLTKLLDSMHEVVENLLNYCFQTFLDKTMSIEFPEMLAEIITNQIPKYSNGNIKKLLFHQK

[6] = molecular target: Glucocorticoid receptor (Homo sapiens) (UniProt P04150); assay: GR-EFC Redistribution (AID 451; calls by dose curve; further: potency means the concentration at half of the fitted maximal effect); details: CHO-K1 GR-EFC translocation, beta-gal luminescence, 2 h
Outline: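 Translocation of GR-ED fusion to nuclear EA restores b-gal, read by luminescence after 1 h room-temperature detection. Engineered CHO-K1 biosensor cells, 1,000/well, exposed 2 h at 37 C to titrations up to 46 uM final.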

[7] = molecular target: Mitogen-activated protein kinase 10 (Mus musculus) (UniProt Q61831); assay: JNK3 AlphaScreen Assay (AID 530); details: JNK3 lysate, c-Jun phosphorylation; series mostly up to 11.4 µM;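 further: kinase came from lysate of stimulated human HepG2 cells; signal reports phosphorylation of biotinylated GST-cJun 1-79 at Ser73 with 10 µM ATP; on the % scale 0 is the no-effect control and ±100 the full control effect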
Outline: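 Compound titrations were preincubated 15 minutes at room temperature with substrate, antibody and pre-activated JNK3-containing HepG2 lysate. Reactions were started with 10 uM ATP and stopped with EDTA-containing bead buffer for AlphaScreen detection.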

[8] = molecular target: 3',5'-cyclic-AMP phosphodiesterase 4B (Homo sapiens) (UniProt Q07343); assay: qHTS Assay for Inhibitors of PDE-IV (AID 607; active means well fitted activation curve with a large enough effect in the main read-out, with a control signal flat, not every such curve was filed as active; further: % of control where 0% means no effect); details: HEK293 ACTOne CNG channel cells, membrane potential fluorescence; series mostly up to 22.9 µM
3',5'-cyclic-AMP phosphodiesterase 4B (Homo sapiens), sequence (Q07343 whole entry, looked up): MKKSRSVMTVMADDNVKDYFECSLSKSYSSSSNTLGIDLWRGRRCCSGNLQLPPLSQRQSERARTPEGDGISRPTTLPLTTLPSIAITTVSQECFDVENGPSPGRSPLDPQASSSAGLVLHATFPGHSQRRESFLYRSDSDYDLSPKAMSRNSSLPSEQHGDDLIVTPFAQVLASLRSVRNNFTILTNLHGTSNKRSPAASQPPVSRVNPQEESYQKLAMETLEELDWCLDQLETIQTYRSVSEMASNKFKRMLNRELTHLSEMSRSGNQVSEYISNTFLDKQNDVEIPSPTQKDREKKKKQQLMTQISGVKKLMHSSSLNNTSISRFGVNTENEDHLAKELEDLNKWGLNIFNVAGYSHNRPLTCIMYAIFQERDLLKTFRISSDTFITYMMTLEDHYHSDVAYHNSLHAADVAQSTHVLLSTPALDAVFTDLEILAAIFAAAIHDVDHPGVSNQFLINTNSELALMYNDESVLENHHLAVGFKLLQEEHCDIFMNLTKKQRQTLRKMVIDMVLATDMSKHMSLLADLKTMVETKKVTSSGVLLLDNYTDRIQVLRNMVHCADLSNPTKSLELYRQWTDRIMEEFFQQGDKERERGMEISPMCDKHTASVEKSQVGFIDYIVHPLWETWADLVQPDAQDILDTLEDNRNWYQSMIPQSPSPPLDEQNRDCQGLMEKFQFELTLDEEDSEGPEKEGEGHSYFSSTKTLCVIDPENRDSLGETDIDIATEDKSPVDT
Outline: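 Live HEK293 cells with a modified cyclic nucleotide-gated (CNG) channel report intracellular cAMP via membrane-potential dye fluorescence (ex 535/em 590 nm). Endogenous PDE-IV was targeted. Compounds were tested at up to 22.9 uM final; RO 20-1724 100 uM served as control.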

[9] = molecular target: Cytochrome P450 2C9 (Homo sapiens) (UniProt P11712); assay: qHTS Assay for Inhibitors and Substrates of Cytochrome P450 2C9 (AID 883; active means well fitted curve in the direction sought with a large enough effect; an effect the other way counts as inactive or inconclusive; further: nearly all actives have a fitted effect of over 60% in size; further: potency means the concentration at half of the fitted maximal effect; on activity change, negative = inhibition: on the % scale 0 is the no-effect control and ±100 the full control effect); details: recombinant CYP2C9, luciferin-H luminescence, 60 min; series mostly up to 11.4 µM
Cytochrome P450 2C9 (Homo sapiens), sequence (P11712 whole entry, looked up): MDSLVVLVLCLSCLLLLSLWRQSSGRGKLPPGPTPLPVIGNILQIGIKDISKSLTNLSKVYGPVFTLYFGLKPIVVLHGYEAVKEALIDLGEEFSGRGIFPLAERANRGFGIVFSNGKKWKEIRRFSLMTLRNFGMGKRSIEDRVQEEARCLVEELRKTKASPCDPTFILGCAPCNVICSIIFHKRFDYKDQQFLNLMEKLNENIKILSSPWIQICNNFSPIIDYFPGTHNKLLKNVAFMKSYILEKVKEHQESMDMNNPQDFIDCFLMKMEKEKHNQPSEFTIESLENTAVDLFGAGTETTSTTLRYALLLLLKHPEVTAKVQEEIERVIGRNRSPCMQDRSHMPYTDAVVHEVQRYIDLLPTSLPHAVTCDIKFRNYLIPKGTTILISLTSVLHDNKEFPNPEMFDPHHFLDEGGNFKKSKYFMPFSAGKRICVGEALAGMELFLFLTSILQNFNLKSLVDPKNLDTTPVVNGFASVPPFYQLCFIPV
Outline: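 Luminescent read-out of deoxyluciferin hydroxylation, normalized to 57uM sulphaphenazole (AC100). Reaction: 10nM enzyme, 100uM Luciferin-H (equal to KM), 25mM KPO4, 10 min compound preincubation, then 60 min with NADPH regeneration, both at 37C.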

[10] = molecular target: Cytochrome P450 3A4 (Homo sapiens) (UniProt P08684); assay: qHTS Assay for Activators of Cytochrome P450 3A4 (AID 885; active means well fitted curve in the direction sought with a large enough effect; an effect the other way counts as inactive or inconclusive; further: nearly all actives have a fitted effect of over 65% in size); details: recombinant CYP3A4, Luciferin-PPXE luminescence, 60 min; series mostly up to 11.4 µM
Cytochrome P450 3A4 (Homo sapiens), sequence (P08684 whole entry, looked up): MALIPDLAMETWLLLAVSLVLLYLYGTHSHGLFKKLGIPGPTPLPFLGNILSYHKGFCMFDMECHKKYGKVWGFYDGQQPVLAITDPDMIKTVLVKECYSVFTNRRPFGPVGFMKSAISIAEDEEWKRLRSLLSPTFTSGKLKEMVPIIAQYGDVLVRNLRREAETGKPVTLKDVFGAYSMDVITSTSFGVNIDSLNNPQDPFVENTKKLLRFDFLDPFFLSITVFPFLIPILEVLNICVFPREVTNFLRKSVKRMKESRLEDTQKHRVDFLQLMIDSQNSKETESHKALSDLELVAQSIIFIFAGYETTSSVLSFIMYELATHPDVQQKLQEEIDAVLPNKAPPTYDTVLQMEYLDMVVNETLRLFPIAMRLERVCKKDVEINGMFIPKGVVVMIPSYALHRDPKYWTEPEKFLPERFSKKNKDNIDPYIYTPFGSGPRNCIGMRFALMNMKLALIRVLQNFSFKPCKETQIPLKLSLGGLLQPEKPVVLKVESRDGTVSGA
Outline: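 Quantitative HTS format: compounds preincubated with 20nM human CYP3A4 and Luciferin-PPXE substrate at KM, reaction started by NADPH regeneration, stopped after 60 min, luciferase luminescence read 20 min later.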

[11] = molecular target: Cytochrome P450 2C19 (Homo sapiens) (UniProt P33261); assay: qHTS Assay for Inhibitors and Substrates of Cytochrome P450 2C19 (AID 899; active means well fitted curve in the direction sought with a large enough effect; an effect the other way counts as inactive or inconclusive; further: potency means the concentration at half of the fitted maximal effect; nearly all actives have a fitted effect of over 60% in size); details: recombinant CYP2C19, luciferin-H EGE luminescence; series mostly up to 11.4 µM
Cytochrome P450 2C19 (Homo sapiens), sequence (P33261 whole entry, looked up): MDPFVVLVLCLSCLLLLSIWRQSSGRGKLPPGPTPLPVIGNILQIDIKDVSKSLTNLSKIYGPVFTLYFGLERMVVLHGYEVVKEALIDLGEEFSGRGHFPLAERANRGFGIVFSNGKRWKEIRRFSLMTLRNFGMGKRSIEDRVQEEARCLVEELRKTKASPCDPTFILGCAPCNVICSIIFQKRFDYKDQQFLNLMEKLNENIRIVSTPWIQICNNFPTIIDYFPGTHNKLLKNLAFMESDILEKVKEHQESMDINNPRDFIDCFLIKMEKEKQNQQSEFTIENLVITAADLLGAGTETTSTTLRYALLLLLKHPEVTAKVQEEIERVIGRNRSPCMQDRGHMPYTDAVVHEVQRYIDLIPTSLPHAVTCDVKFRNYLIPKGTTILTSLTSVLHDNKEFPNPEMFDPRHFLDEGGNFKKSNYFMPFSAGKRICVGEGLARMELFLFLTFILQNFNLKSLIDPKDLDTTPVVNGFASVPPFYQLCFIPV
Outline: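 Luminescence readout of luciferin formed from 10uM Luciferin-H EGE (KM level) by 5 nM CYP2C19 in 50mM KPO4. 60 min NADPH-driven reaction at 37C after 10 min compound preincubation; data scaled to 57uM ketoconazole inhibition.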

[12] = molecular target: Cytochrome P450 2D6 (Homo sapiens) (UniProt P10635); assay: qHTS Assay for Inhibitors and Substrates of Cytochrome P450 2D6 (AID 891; active means well fitted curve in the direction sought with a large enough effect; an effect the other way counts as inactive or inconclusive; further: potency means the concentration at half of the fitted maximal effect; nearly all actives have a fitted effect of over 60% in size); details: recombinant CYP2D6, luciferin-ME EGE luminescence; series mostly up to 11.4 µM
Cytochrome P450 2D6 (Homo sapiens), sequence (P10635 whole entry, looked up): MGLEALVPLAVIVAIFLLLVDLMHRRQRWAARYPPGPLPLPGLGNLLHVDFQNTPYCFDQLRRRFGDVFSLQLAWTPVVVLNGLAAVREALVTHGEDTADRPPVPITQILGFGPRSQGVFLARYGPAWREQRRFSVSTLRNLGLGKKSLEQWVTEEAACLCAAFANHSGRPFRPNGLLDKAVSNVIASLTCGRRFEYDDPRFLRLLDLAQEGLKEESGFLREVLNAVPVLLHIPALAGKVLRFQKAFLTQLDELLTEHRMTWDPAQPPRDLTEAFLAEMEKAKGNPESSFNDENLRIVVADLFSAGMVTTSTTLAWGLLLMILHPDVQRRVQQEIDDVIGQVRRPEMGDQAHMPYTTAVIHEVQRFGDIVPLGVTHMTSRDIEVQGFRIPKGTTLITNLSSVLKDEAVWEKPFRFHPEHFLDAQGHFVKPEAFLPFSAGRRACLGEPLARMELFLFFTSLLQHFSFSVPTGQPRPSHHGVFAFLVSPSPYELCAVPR
Outline: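 Human CYP2D6 (5 nM) with 30 uM Luciferin-ME EGE (at Km) in 100 mM KPO4, compound preincubated 10 min, then NADPH regeneration system for 60 min at room temperature. Luciferin read by luminescence; normalized to 1.43 uM quinidine.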

C/C(=N/Nc1nc(C)cc(=O)[nH]1)C(=O)O
inactive: Potency [1] > 11.4 µM | activity change, negative = inhibition [2] 1.69% | Potency [3] | activity, negative = inhibition [4] -0.204% | Potency [5] > 46 µM | Potency [6] > 9.22 µM | Potency [7] | Potency [8]

Nc1ncnc2c1ncn2[C@H]1O[C@@H](C(=O)O)[C@@H](O)[C@H]1O
inactive: Potency [1] > 11.4 µM | activity change, negative = inhibition [2] 17.5% | Potency [3] | activity, negative = inhibition [4] 6.21% | Potency [5] > 46 µM | Potency [6] > 9.22 µM | Potency [7] | Potency [8]

COc1nc(N)nc2c1ncn2[C@@H]1C[C@H](O)[C@@H](CO)O1
inactive: Potency [1] > 11.4 µM | activity change, negative = inhibition [2] 5.07% | Potency [3] | activity, negative = inhibition [4] 11.5% | Potency [5] > 46 µM | Potency [6] > 9.22 µM | Potency [7] | Potency [8]

COc1ccc(C[N+](C)(C)N)cc1OC
inactive: Potency [1] > 11.4 µM | activity change, negative = inhibition [2] 0.59% | Potency [3] | activity, negative = inhibition [4] 7.15% | Potency [5] > 46 µM | Potency [6] > 9.22 µM | Potency [7] | Potency [8]

CN(C)CCC(=O)[C@@]1(O)CC[C@H]2[C@H]3CC=C4C[C@@H](O)CC[C@]4(C)[C@H]3CC[C@]21C
inactive: Potency [1] > 11.4 µM | activity change, negative = inhibition [2] 3.32% | Potency [3] | activity, negative = inhibition [4] -18.3% | Potency [5] > 46 µM | Potency [6] > 9.22 µM | Potency [7] | Potency [8]

O=C(Nc1cccc2cccnc12)[C@@H]1[C@@H](C(=O)O)[C@H]2CC[C@@H]1O2
inactive: Potency [1] > 11.4 µM | activity change, negative = inhibition [2] 6.33% | Potency [3] | activity, negative = inhibition [4] -11% | Potency [5] > 46 µM | Potency [6] > 9.22 µM | Potency [7] | Potency [8]

O=C(O)/C=C\C(=O)N1Cc2cc3ccccc3nc2C1
inactive: Potency [1] > 11.4 µM | activity change, negative = inhibition [2] 6.48% | Potency [3] | activity, negative = inhibition [4] 12.1% | Potency [5] > 46 µM | Potency [6] > 9.22 µM | Potency [7] | Potency [8]

Cc1cc(=Nc2ccc3c(c2)c(N)cc(C)[n+]3C)nc(N)n1C
inactive: Potency [1] > 11.4 µM | activity change, negative = inhibition [2] -3.85% | activity change, negative = inhibition [3] -5.3% [at 2.29 µM] | activity, negative = inhibition [4] -8.63% | Potency [5] > 46 µM | Potency [6] > 9.22 µM | Potency [7] | Potency [8]

[O-][N+](CCO)(CCO)c1ncnc2nc[nH]c12
inactive: Potency [1] > 11.4 µM | activity change, negative = inhibition [2] 1.99% | Potency [3] | activity, negative = inhibition [4] -1.19% | Potency [5] > 46 µM | Potency [6] > 9.22 µM | Potency [7] | Potency [8]

O=C(O)CCNc1ncnc2nc[nH]c12
inactive: Potency [1] > 11.4 µM | activity change, negative = inhibition [2] 8.82% | Potency [3] | activity, negative = inhibition [4] -5.64% | Potency [5] > 46 µM | Potency [6] > 9.22 µM | Potency [7] | Potency [8]

CC[C@@H](Nc1ncnc2nc[nH]c12)C(=O)O
inactive: Potency [1] > 11.4 µM | activity change, negative = inhibition [2] -11.2% | Potency [3] | activity, negative = inhibition [4] 0.774% | Potency [5] > 46 µM | Potency [6] > 9.22 µM | Potency [7] | Potency [8]

Cc1c(Cl)cccc1NC(=O)C[C@H]1Sc2ccccc2NC1=O
inactive: Potency [1] > 11.4 µM | activity change, negative = inhibition [2] -17.8% | activity change, negative = inhibition [3] -23.2% [at 2.29 µM] | activity, negative = inhibition [4] 6.79% | Potency [5] > 46 µM | Potency [6] > 9.22 µM | Potency [7] | Potency [8] | Potency [9] | Potency [10]

Oc1ccc2ccccc2c1Cc1c(O)ccc2ccccc12
inactive: Potency [1] > 11.4 µM | activity change, negative = inhibition [2] 0.512% | activity, negative = inhibition [4] -5.79% | Potency [5] > 46 µM | Potency [6] > 9.22 µM | Potency [7] | Potency [8]
active: Potency [3] 3.98 µM | Potency [9] 2 µM | Potency [11] 0.316 µM

COc1ccccc1-c1ccc2ncnc(NCc3cccnc3)c2c1
active: Potency [3] 0.794 µM | Potency [12] 7.94 µM | Potency [11] 0.0079 µM
inactive: Potency [1] > 11.4 µM | activity change, negative = inhibition [2] -18.5% | activity, negative = inhibition [4] -19.8% | Potency [5] > 46 µM | Potency [6] > 46 µM | Potency [7] | Potency [8] | Potency [10]

— PubChem BioAssay (NCATS)
